Laboratory results published in PubChem BioAssay (NCATS).
Inconclusive results are not listed. Activity calls are given as the source filed them. Calls come from the whole dose curve; as a rule, active = well fitted cell-killing curve with a large enough effect; inconclusive = small, poorly fitted or top-dose-only effect; inactive = no such curve, though single readings can be large or run the other way.

Test: qHTS of pediatric cancer cell lines to identify multiple opportunities for drug repurposing: Primary screen for LAN-5 cells (AID 1347100)
Details: LAN-5 neuroblastoma viability, CellTiter-Glo luminescence, 48 h; series mostly up to 46 µM
Text: Drug repurposing or repositioning has been offered as a strategy for drug development in oncology programs. This approach has special potential for childhood cancers and other rare or orphan diseases, where the expected return on new drug development has been a disincentive to pharmaceuticals.
In this project we exploit the poly-pharmacology of drugs to discover new indications via phenotypic screening of a panel of 19 well-characterized cell lines derived from solid tumors seen in children and adolescents. The goal is to identify approved drugs with previously unrecognized anticancer properties that has the potential to reveal new mechanisms and biological processes involved in carcinogenesis or drug resistance. We employed a titration-based paradigm (quantitative high-throughput screening or qHTS), where all compounds were tested at multiple concentrations for their effect on cell viability. Concentration-response curves (CRCs) were derived directly from the primary screen, and both potency and efficacy values were used to identify compounds with robust bioactivity profiles. We screened the NIH Chemical Genomics Center (NCGC) Pharmaceutical Collection (NPC) and Mechanism Interrogation Plate (MIPE) small molecule collections of approved and investigational compounds against these cell lines; and measured metabolically active cells after 48 hours of compound treatment as a proxy for cell viability.
Assay Submitter: Nathalia J. Martinez, National Center for Advancing Translational Sciences, National Institutes of Health, Rockville, MD, USA; email: natalia.martinez@nih.gov
[1] Shen, M et al. Quantitative high-throughput phenotypic screening of pediatric cancer cell lines identifies multiple opportunities for drug repurposing. Oncotarget 2017 Dec 19;9(4):4758-4772. PMID 29435139.
The cells were obtained from University of North Carolina (UNC), Pediatric Preclinical Testing Program (PPT), and Coriell Institute (CI).
qHTS cell viability assay:
Cells were assayed in growth media at a density of 500-1,000 cells/well. Five microliters of cells were dispensed into 1,536-well, white, solid-bottom, TC-treated plates (Greiner Bio One) using a multidrop dispenser and incubated at 37 degrees C, 5% CO2, under a humidified atmosphere for 5 hours. Twenty-three nanoliters of compounds and controls (neutral control DMSO or positive control bortezomib at final concentration of 2.3 µM) were subsequently transferred by Kalypsys pintool. For primary screens, the MIPE collection was tested at 11-point dilutions (final concentrations range from 0.78 nM to 46 µM) and the NPC collection at 8-point dilutions (final concentrations range from 0.59 nM to 46 µM). Compounds tested in follow-up screens were assayed at 11-point dilutions. Cells were incubated for 48 hours, followed by addition of 3 µL of CellTiter-Glo (Promega). After a 15 min incubation at room temperature, samples were analyzed for luminescence intensity using a ViewLux High-throughput CCD imager equipped with clear filters.
Potency is the fitted concentration of half-maximal effect.

Row | Structure (SMILES) | Potency
1 | CN1CCN(c2ccc3nc(-c4c(N)c5c(F)cccc5[nH]c4=O)[nH]c3c2)CC1 | 4.69 µM (active)
2 | COc1ccc(OC)c(-c2nnc3ccc(-c4ccc(OC)c(O[C@@H]5CCOC5)c4)nn23)c1 | 26.4 µM (active)
3 | O=c1c2ccccc2nc2n1CCc1c-2[nH]c2ccccc12 | inactive
4 | Cc1c(NC(=O)OC[C@@H]2COCCN2)cn2ncnc(Nc3ccc4c(cnn4Cc4cccc(F)c4)c3)c12 | 20.9 µM (active)
5 | C=CC(=O)Nc1cccc(Oc2nc(Nc3ccc(N4CCN(C)CC4)cc3)ncc2Cl)c1 | 2.64 µM (active)
6 | CN(C)Cc1c(C(=O)NCCOc2ccc(C(=O)NO)cc2)oc2ccccc12 | 0.469 µM (active)
7 | Cc1cn(-c2cc(NC(=O)c3ccc(C)c(Nc4nccc(-c5cccnc5)n4)c3)cc(C(F)(F)F)c2)cn1 | inactive
8 | CC(C)(C)c1cc(C(C)(C)C)c(NC(=O)c2c[nH]c3ccccc3c2=O)cc1O | inactive
9 | COc1cc(C(=O)N2CCC(N3CCN(C)CC3)CC2)ccc1Nc1ncc2c(n1)N(C)c1ccccc1C(=O)N2C | 5.26 µM (active)
10 | Cc1cnc(Nc2ccc(F)cc2Cl)nc1-c1c[nH]c(C(=O)N[C@H](CO)c2cccc(Cl)c2)c1 | 0.469 µM (active)
11 | Cc1[nH]c2ccccc2c1CCNCc1ccc(C=CC(=O)NO)cc1 | 0.105 µM (active)
12 | COc1cc(Nc2ncc(F)c(Nc3ccc4c(n3)N(COP(=O)(O)O)C(=O)C(C)(C)O4)n2)cc(OC)c1OC | 1.87 µM (active)
13 | Cn1c2cc(S(C)=O)sc2c2cnn(Cc3cccc(N)c3)c(=O)c21 (stereo not given) | inactive
14 | COc1ccc(-n2nc(C(N)=O)c3c2C(=O)N(c2ccc(N4CCCCC4=O)cc2)CC3)cc1 | inactive
15 | O=C(Cc1ccc(-c2ccc(OCCN3CCOCC3)cc2)cn1)NCc1ccccc1 | 0.0093 µM (active)
16 | Cc1ccc2nc(NC(=O)CSc3nc4c(c(=O)n3-c3ccccc3)SCC4)sc2c1 | 14.8 µM (active)
17 | Cc1cc(Nc2ncnc3ccc(-c4ccc(CNCCS(C)(=O)=O)o4)cc23)ccc1Oc1ccn2ncnc2c1 | 14.8 µM (active)
18 | CCCCc1nc2cc(C=CC(=O)NO)ccc2n1CCN(CC)CC | 0.0833 µM (active)
19 | NC(=O)c1cccc2cn(-c3ccc([C@@H]4CCCNC4)cc3)nc12 | 11.8 µM (active)
20 | CC(C)Nc1cc(C(F)(F)F)cc2nc(NC(=O)c3cccnc3)nn12 | inactive

Row | Structure (SMILES) | Potency
21 | CC(C)[C@H](C(=O)Nc1ccc(C(=O)NO)cc1)c1ccccc1 | 0.526 µM (active)
22 | CC(C)(O)CCc1ccc(OCc2cc(-c3cccc(OC(F)F)c3)c3ncccc3c2)cc1 | inactive
23 | C=CCn1c(=O)c2cnc(Nc3ccc(N4CCN(C)CC4)cc3)nc2n1-c1cccc(C(C)(C)O)n1 | 0.469 µM (active)
24 | COc1cc(C)c(Sc2cnc(NC(=O)c3ccc(CNC(C)C(C)C)cc3)s2)cc1C(=O)N1CCN(C(C)=O)CC1 (stereo not given) | 2.64 µM (active)
25 | CCCCOc1c(C(=O)c2c(F)cc(C)cc2F)cnc2n[nH]cc12 | 4.18 µM (active)
26 | Nc1nc(NCCNc2ncc(-n3ccnc3)c(-c3ccc(Cl)cc3Cl)n2)ccc1[N+](=O)[O-] | 10.5 µM (active)
27 | COc1c(OCCCN2CCOCC2)ccc2c3n(c(=NC(=O)c4cnc(N)nc4)nc12)CCN3 | 0.407 µM (active)
28 | O=c1[nH]nc(Sc2ncc([N+](=O)[O-])s2)n1-c1ccc2c(c1)OCCO2 | 8.33 µM (active)
29 | CC(C)C[C@H](NC(=O)CNC(=O)c1cc(Cl)ccc1Cl)B(O)O | 0.132 µM (active)
30 | Nc1nccc(Oc2ccc(NC(=O)c3c[nH]cc(-c4ccc(F)cc4)c3=O)cc2F)c1Cl | 1.18 µM (active)
31 | CC(C)c1cc(-c2n[nH]c(=O)n2-c2ccc3c(ccn3C)c2)c(O)cc1O | 0.0662 µM (active)
32 | Nc1ncnc2c1c(-c1cccc(OCc3ccccc3)c1)cn2C1CC(CN2CCCC2)C1 (stereo not given) | 1.32 µM (active)
33 | CN(C1CCc2c(c3ccccc3n2CC(=O)O)C1)S(=O)(=O)c1ccc(F)cc1 (stereo not given) | 5.26 µM (active)
34 | O=C(O)[C@H](Cc1c[nH]c2ccccc12)N1C(=O)c2ccccc2C1=O | inactive
35 | COc1cc2c(Oc3ccc4[nH]c(C)cc4c3F)ncnc2cc1OCCCN1CCCC1 | 20.9 µM (active)
36 | Cc1ccc(NC(=O)C2(c3ccc4c(c3)OC(F)(F)O4)CC2)nc1-c1cccc(C(=O)O)c1 | 0.0833 µM (active)
37 | CNC(=O)c1ccccc1Nc1nc(Nc2ccc(N3CCOCC3)cc2OC)ncc1Cl | 0.264 µM (active)
38 | O=c1[nH]c(=O)n(C2CCCO2)cc1F (stereo not given) | inactive
39 | Clc1cccc(-n2nnnc2NCc2ccccc2Oc2ccccn2)c1Cl | inactive
40 | Clc1cccc(-c2nnnn2Cc2cccnc2)c1Cl | inactive
